# Bioassay records from PubChem.
# Shown are actives, neighbours in structure and some others; about 9.3% of the full set was active somewhere.
# Htt clearance: compounds clearing mutant huntingtin protein. inhibition, % at 1.5 µM. AID 853. hit rate 0.42% among 47,000. HeLa Exon1htt(103Q)mCFP, aggregate imaging; zero = plate's median compound well;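 active means inhibition of aggregate fluorescence above about 70%, also judged a hit by eye on the cell image, limit read from the data, passing the limit was not always enough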;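 further: cells exposed to compound for three days before fixation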
# NADH enzymes: blocks coupling enzymes of NAD/NADH assays; coupled PK/LDH NADH assays, four targets; IC50, µM (highest dose often 10 µM), inactives show top-dose inhibition; hit rate 0.02% among 65,000;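 active means single-dose screening hits from any of four coupled enzyme assays that gave an IC50 when retested across doses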;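 further: the DPM-DC format reads NADH fluorescence rather than 340 nm absorbance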
# M1 antag: blocks the rat M1 muscarinic receptor response to acetylcholine. B-score at 10 µM. hit rate 3.4% among 64,000. CHO-M1 cells, Fluo-4 calcium, ACh EC80 antagonist mode; hits give low values. P08482;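 active means calcium fluorescence response, raw or row-and-column corrected B-score, differing from the plate sample mean either way at a set confidence level, mostly lower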
# Target sequence (P08482 whole entry, looked up): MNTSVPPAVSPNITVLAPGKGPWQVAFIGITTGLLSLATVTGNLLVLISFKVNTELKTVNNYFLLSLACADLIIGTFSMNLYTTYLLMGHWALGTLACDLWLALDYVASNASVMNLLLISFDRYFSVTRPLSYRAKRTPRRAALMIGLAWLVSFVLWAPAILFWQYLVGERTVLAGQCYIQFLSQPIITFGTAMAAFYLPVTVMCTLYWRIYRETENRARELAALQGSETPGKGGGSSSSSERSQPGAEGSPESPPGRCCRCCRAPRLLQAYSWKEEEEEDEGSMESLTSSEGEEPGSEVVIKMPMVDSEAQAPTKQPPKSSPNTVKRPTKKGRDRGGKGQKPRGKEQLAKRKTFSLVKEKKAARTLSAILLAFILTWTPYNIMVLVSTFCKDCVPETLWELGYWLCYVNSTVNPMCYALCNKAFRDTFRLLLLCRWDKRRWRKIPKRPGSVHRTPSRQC
# Fluor 339 460: intrinsic fluorescence of library compounds, ex339/em460 – biochemical, MLSMR library, data from DPM-DC assay, artefact control, profiling panel. compound autofluorescence, ex339/em460 nm, NADH buffer; hits give high values; 1 = no-compound wells, NADH background. fluorescence fold increase at 10 µM. hit rate 5.5% among 65,000;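 active means at 10 µM, mean starting fluorescence two-fold or more over control wells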;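 further: signal is the first read of a kinetic run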
# Abs 340nm: absorbance at 340 nm | compound absorbance at 340 nm, fold over control | fold change at 10 µM | 65,000 tested, under 10 active | AID 708;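 active means at 10 µM dose, initial 340 nm absorbance at least 2 fold that of control wells; inactive means change under 2 fold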;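 further: initial absorbance extrapolated from kinetic A340 decline of NADH oxidation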
# M1 ag: M1 muscarinic receptor agonism; CHO-M1 cells, Fluo-4 calcium fluorescence, agonist mode; hits give high values; B-score at 10 µM; hit rate 3% among 64,000; AID 626;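 active means fluorescence rise, raw or as B-score row- and column-corrected plate score, outside the 99.7% band of its plate's samples, either direction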
# * marks the source's active call; other numbers are inactive results; u = inconclusive; x = no result shown.
SMILES,Htt clearance,NADH enzymes,M1 antag,Fluor 339 460,Abs 340nm,M1 ag
O=C1CCCc2c1nc(-c1ccco1)n2O,-62,5%,0.63,3.9*,1.2,-0.077
COc1cccc2c(=O)c3c(cnn3C)n(C)c12,37,1%,-0.28,2.5*,1,0.19
Cc1c(NC(=O)c2ccccc2)c(=O)n(-c2ccccc2)n1C,78*,x,x,x,x,x
O=C(CSc1nnc(C2COc3ccccc3O2)o1)N1CCOCC1 (configuration not stated),x,5%,x,1.1,1,x
COc1ccc(S(=O)(=O)N2CCOCC2)cc1C(=O)Nc1cc(C)on1,-28,12%,-0.33,1.1,1,2.3
O=c1c2c3nc4ccccc4nc3n(-c3ccc4c(c3)OCCO4)c2ncn1C1CCCC1,x,9%,0.19,1.4,1.1,0.12
CCCCNC(=O)C1CCN(C/C(C)=C/c2ccccc2)CC1,-102,x,x,x,x,x
Cn1cnnc1SCc1ccc(-c2ccc(Br)cc2)o1,22,7%,-0.55,1,0.98,0.006
COc1ccc(CN2CCN(c3cc(C)nc4c5c(C)cc(C)nc5nn34)CC2)cc1F,x,8%,0.0099,3.9*,1,-0.39
COC(=O)CN1CCN(C(c2ccccc2)c2ccccc2)CC1,-15,3%,-0.59,1.1,1,-0.041
O=C(NCc1ccc2c(c1)OCO2)C1CC(=O)N(C2CCCCCCC2)C1 (configuration not stated),36,7%,-0.19,1.1,1,-0.63
COC(=O)CSc1nnc2c3c4c(sc3nc(-n3nc(C)cc3C)n12)COC(C)(C)C4,x,7%,-0.016,2.7*,1.1,-0.37
COc1ccc(-c2nn3c(-c4ccccc4)nnc3s2)cc1,-24,10%,-0.71,0.93,1,0.27
CCOC(=O)CSc1cccc2cccnc12,-2,4%,x,3.6*,1,x
COc1cccc(-n2c(SCC(=O)OC(C)C)nnc2-c2cccnc2)c1,-39,3%,2.7*,1.1,0.97,0.76
Cc1ccccc1-c1noc(-c2ccccc2F)n1,-10,x,x,x,x,x
COc1ccc(C(c2nnnn2Cc2ccc(F)cc2)N2CCN(c3ccccc3)CC2)cc1 (configuration not stated),x,8%,0.89,1.1,0.97,0.055
O=C(NCCN1CCOCC1)C1CCC(=O)N1Cc1ccc(F)cc1 (configuration not stated),-1,x,x,x,x,x
COC(=O)c1[nH]c2ccc(Cl)cc2c1NC(=O)CCN1CCOCC1,32,19%,-1.6,2.1*,1,-0.63
O=C(NC1CCCC1)c1ccc2nc(-c3ccco3)c(-c3ccco3)nc2c1,-26,17%,0.051,2.9*,1,7.1*
Cc1cccn2c(=O)c3cc(C(=O)N4CCc5ccccc54)n(C)c3nc12,x,9%,-1.3,2.5*,1,-0.49
Cc1ccc(-c2cc(-c3ccc(C)o3)nc(N)c2C#N)cc1,5,6%,0.48,3.8*,1,-1.7
COc1nc(-c2ccccc2)ccc1-c1noc(-c2ccc(F)cc2)n1,x,13%,0.032,3.8*,1.1,0.54
COc1ccc2[nH]cc(CCN=C3SCC(=O)N3C)c2c1,x,6%,0.37,1.1,1,0.04
COc1cccc2[nH]c3c(=O)n(CCN(C)C)cnc3c12,x,15%,0.24,3.8*,1,1.1
SMILES,Htt clearance,NADH enzymes,M1 antag,Fluor 339 460,Abs 340nm,M1 ag
CC(C)=CCC(C)(C)CNC(=O)NC1CCCCC1,x,5%,0.0064,1,1,-0.67
CC1CCC2(CC1)N=C(N)Nc1nc3ccccc3n12 (configuration not stated),10,x,x,x,x,x
CC1CCCCC1NC(=O)CSc1nnc(-c2ccccc2)n1N (configuration not stated),x,3%,-0.16,1,1,-1.4
CCOC(=O)c1c(C(F)(F)C(F)(F)C(F)(F)C(F)(F)F)n[nH]c1C,x,3%,-0.97,1,1,-0.39
CCCc1cc(=O)oc2c(CN3CCCC3)c(O)ccc12,12,3%,0.2,2.3*,1.1,0.76
O=C(CN1C(=O)c2ccccc2S1(=O)=O)NCCSC1CCCCC1,x,6%,-0.79,1.1,1,0
CC1CCN(S(=O)(=O)c2ccc(S(=O)(=O)NCC(=O)C(C)(C)C)cc2)CC1,-1,1%,-0.26,1,1,0.11
CCOC(=O)c1cc2c3ccccc3n(CC)c2nc1N,x,x,-0.054,x,x,1.5
COc1ccc(N2C(=O)C3CCCN3C2c2ccc(C)o2)cc1Cl (configuration not stated),47,4%,-0.3,1.1,1,-0.13
COc1ccc(C(=O)c2no[n+]([O-])c2C(=O)c2ccc(OC)cc2)cc1,-26,7%,-0.26,1,1,1.6
CCCOC(=O)C1[C@H]2C(=O)N(CC3CCCO3)C[C@]23C=C[C@H]1O3 (some centres not stated),0,2%,0.28,1.1,1,-0.8
COc1ccc(-c2cc(C(F)(F)F)n3ncc(C(=O)NCC4CCCO4)c3n2)cc1 (configuration not stated),-10,2%,0.12,3*,1.1,-0.93
CCCOc1ccc(C2C(C(=O)OC)=CN(CCOC)C=C2C(=O)OC)cc1,u,7%,0.1,2.6*,1,-0.45
COc1ccc(-c2cc(C(F)(F)F)nc(SCC(=O)Nc3cc(C)on3)n2)cc1,-47,7%,-0.57,3*,1.1,0
CCOc1nc(-c2ccccc2)ccc1-c1noc(COc2ccccc2)n1,x,3%,0.5,2.9*,1.1,1.2
Cc1cccc(-n2c(=O)[nH]c3c(C(N)=O)nc(CC(C)C)nc32)c1,x,5%,0.21,5.1*,1,-0.003
Brc1ccccc1-c1nnc2sc(-c3ccc4c(c3)OCCO4)nn12,13,7%,-0.78,2*,1.1,0.94
CCOC(=O)c1nc(N)c(C(=O)OCC)[nH]1,x,3%,0.98,2.3*,1.1,-0.13
O=C(c1cccs1)c1ccc(-c2cccs2)s1,x,18%,-0.73,2.4*,1.1,-0.16
CC(C)=CC(=O)Nc1ccc(Br)cc1,x,5%,-0.67,1.1,0.97,-0.1
CCCN(CCC)S(=O)(=O)c1ccc(C(=O)Nc2nnc(-c3cccc(OC)c3)o2)cc1,x,5%,-0.58,2.1*,1,1.3
CCSc1nnc(-c2ccc(OC)cc2)o1,-55,1%,0.28,1,1,0.95
CCOC(=O)C(C(=O)OCC)c1cc(Br)c2noc3c2c1C(=O)c1ccccc1-3,-57,4%,-0.76,1.1,1,788*
Cc1nn(C)cc1C1C2=C(CC(C)(C)CC2=O)OC2=C1C(=O)CC(C)(C)C2,x,1%,-0.73,1,0.99,0.06
